# Hits are enriched below; roughly 3.1% of the tested compounds scored in any of these assays.
# RGS4 inhibitor: human RGS4 inhibition; Transcreener GDP fluorescence polarization, RGS4-accelerated GTP hydrolysis; AID 504845; 0.039% of 390,000 active; P49798; Potency, µM (doses to about 114 µM), for the others: top-dose activity change, negative = inhibition, hits mostly inhibitors; active = well fitted inhibition curve with a large enough effect; inconclusive = small, poorly fitted or top-dose-only effect; inactive = no such curve, though single readings can be large or run the other way; note: potency is the fitted concentration of half-maximal effect; % is set by controls: 0 for no effect and ±100 for the full control effect; nearly all actives have a fitted effect of over 75% in size
#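 MLSMR compounds (23 nl, pin-transferred) preincubated 10 min at room temperature with a 500nM (2x) first reagent, then RGS4 at 900nM (2x) plus Transcreener GDP mix added; fluorescence polarization (620/688 nm) read before and after 90 min at 30 °C.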
# uPA generation: cell surface uPA generation inhibition; Potency, µM (highest dose often 38.3 µM), for inactives: top-dose activity change, negative = inhibition, usual class: inhibitors; 0.31% of 330,000 active; AID 540303; cell surface uPA generation assay, qHTS; active = well fitted inhibition curve with a large enough effect; inconclusive = small, poorly fitted or top-dose-only effect; inactive = no such curve, though single readings can be large or run the other way; tested in mouse RAW 264.7 cells; note: potency is the fitted concentration of half-maximal effect; % is set by controls: 0 for no effect and ±100 for the full control effect; nearly all actives have a fitted effect of over 55% in size
# D3 ag: activates the human D3 dopamine receptor; P35462; D3R DiscoveRx beta-arrestin cells, luminescence, 90 min; max activation, %; 0.58% of 410,000 active; AID 652048; in the data active = max activation above about 30%; note: 0% is about no effect
# Target sequence (P35462 whole entry, looked up): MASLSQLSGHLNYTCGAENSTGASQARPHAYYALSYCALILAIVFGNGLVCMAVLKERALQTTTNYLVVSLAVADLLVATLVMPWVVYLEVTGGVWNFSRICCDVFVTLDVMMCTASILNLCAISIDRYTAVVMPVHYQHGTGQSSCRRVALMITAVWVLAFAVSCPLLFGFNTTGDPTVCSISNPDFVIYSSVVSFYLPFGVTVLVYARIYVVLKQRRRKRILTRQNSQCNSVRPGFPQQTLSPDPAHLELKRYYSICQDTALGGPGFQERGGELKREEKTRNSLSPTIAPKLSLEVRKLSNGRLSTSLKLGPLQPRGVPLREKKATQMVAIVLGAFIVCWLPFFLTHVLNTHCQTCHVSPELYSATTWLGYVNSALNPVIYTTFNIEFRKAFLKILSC
#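 Agonist mode: compounds and dopamine controls were applied to plated cells for 90 min at 37 degrees C after an overnight attachment at 1500 cells/well. Luminescent read-out followed 30 - 60 minutes at room temperature with DiscoveRx detection reagent.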
# D3 antag: blocks the human D3 dopamine receptor. P35462. D3R cells, DiscoveRx beta-arrestin luminescence, antagonist mode; hits give low values. max response, negative = inhibition, %. 2.5% of 360,000 active; in the data active = max response below about -50%; inconclusive = no clear call, values can overlap the other calls; note: % is set by controls: 0 for no effect and ±100 for the full control effect
#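 Cells plated overnight at 1500 cells/well, then exposed to library compounds with dopamine controls for 90 minutes at 37 degrees C. DiscoveRx reagent added for 30–60 minutes at room temperature; luminescence read, quantitative HTS format.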
# * hit, by the source's call; ? = inconclusive; . = not tested or not shown; ! = not active in a repeat; [ ] = dose if it differs, or a comment.
SMILES,RGS4 inhibitor,uPA generation,D3 ag,D3 antag
CC(=O)/C(N=Nc1cc2c(c([N+](=O)[O-])c1C)C(C)(C)CC2(C)C)=C(\C)O,-1%,3%,34*,21
OC(COCc1ccccc1)CN1CCN(c2ccccc2)CC1 (configuration not stated),-17%,1%,11,?
Cc1ccc(C(=O)Nc2ccc3ccccc3c2)cc1,11%,-16%,-8,1
OC[C@@H](O)C(O)[C@H](O)CO,.,.,-11,.
O=C(N/N=C/c1cc(Cl)cc([N+](=O)[O-])c1O)C1CC1,8%,-2%,-19,-57*
NCCNC(=O)c1ncsc1-c1cccc(F)c1,-7%[56.9 µM],-6%,-33,-52*
COc1ccc2c(c1)c1c(c(=O)n(-c3cccc(C)c3)c(=O)n1CC(=O)Nc1c(C)cc(C)cc1C)n2C,5%,.,12,.
CCOc1ccc(CCN2C(=S)N([C@@H](Cc3ccc(O)cc3)CN3CCCC3CN3C(=S)NC[C@@H]3Cc3ccc(O)cc3)C[C@@H]2CC(C)C)cc1 (some centres not stated),13%,?,-44,-68*
CC(=O)CCC(=O)CNC(=O)CC[C@H]1O[C@@H](n2ccc(=O)[nH]c2=O)[C@H](O)[C@@H]1O,.,.,-3,0
COc1ccc(C(=O)/C=C/Nc2ccc([N+](=O)[O-])cc2C)c(OC)c1,-13%,.,32*,16
CC1CCC(C(C)C)C(OC(=O)Cn2c(-c3ccccc3)[n+](C)c3ccccc32)C1 (configuration not stated),-9%,4.5µM*!,-21,-19
C[C@@H]1CN([C@H](C)CO)C(=O)CCCn2nncc2CO[C@H]1CN(C)C(=O)Nc1ccc2c(c1)OCO2,.,.,-8,?
COC(=O)c1ccc(C23CC4(C2)[C@H](CN(Cc2cccnc2)[C@@H]4c2ccccc2)C3c2ccccc2)cc1 (some centres not stated),-10%,-2%,47*,-28
COc1ccc(-c2[nH]c(-c3ccc(OC)c(OC)c3)nc2SCC(=O)Nc2ccccc2)cc1,-33%,.,-15,.
CCOC(=O)C1=C(C)N(c2ccc(OC)cc2)C(=O)/C1=C\c1cccs1,-3%,-1%,72*,-20
COc1cccc(/C=N/NC(=O)c2cc(-c3cccn3C)n[nH]2)c1,-21%,-2%,-8,-51*
CC(=NNC(=S)N1CCCCCC1)c1cccc2cccnc12,?,-11%,-13,-71*
O=C1NC[C@@H](CCCCN2C[C@H](Cc3ccccc3)N(CCc3ccc(O)cc3)C(=O)C2=O)N(Cc2ccccc2)C1=O,.,.,-5,-11
Cc1ccccc1C(=O)c1cccn1CC(=O)NCCCN1CC(C)CC(C)C1 (configuration not stated),-7%[11.4 µM],1%,-14,2
CCCSCCCNC(=O)CN1C(=O)CCn2nc(-c3cn(C)c4ccccc34)cc21,-2%,.,-21,.
COc1ccc(Br)cc1/C=N/NC(=O)CNC(=O)/C=C/c1ccccc1,19%,12%,-11,-67*
Fc1ccc(CNc2ncnc3nc[nH]c23)cc1,0%,.,.,.
CCOC(=O)C(=CNc1ccc(C)cc1C)C(=O)OCC,22%,-10%,15,89
OCC[C@@H]1C[C@H](O)[C@@H](O)[C@]2(OCc3ccc(CO)cc32)O1,.,.,-15,-64*
Cc1[nH]n(-c2ccccc2)c(=O)c1/C=N/NC(=O)c1ccc(O)cc1O,-15%,12%,5,13
SMILES,RGS4 inhibitor,uPA generation,D3 ag,D3 antag
COc1cc(OC)cc(C(=O)NC2CC3CCC(C2)N3Cc2ccco2)c1 (configuration not stated),28%,6%,-10,-91*
Cc1[nH]c2ccccc2c(=O)c1CN(C)Cc1ccccc1,3%,2%,-3,-63*
COc1ccc(C2=NOC(Cn3nc(-c4ccccc4)cc3C(=O)NCc3cccc(Br)c3)C2)cc1 (configuration not stated),-7%,9%,34*,33
Cc1cc(N2CCN(C)CC2)nc2ccc(NC(=O)c3ccc4c(c3)OCO4)cc12,?,-16%,-6,-76*
CC1CCCN(CCCCOc2cccc(Br)c2)C1 (configuration not stated),20%,5%,-9,-83*
COc1cc(C=Nc2cccc(C)c2)c(O)c([N+](=O)[O-])c1,-20%,-3%,-30,-92*
CN(C(=O)CSC1=Nc2ccccc2C2=NC(c3ccccc3)C(=O)N12)C1CCCCC1 (configuration not stated),10%,-5%,-6,-55*
N#Cc1nc(-c2ccccc2)oc1NCCN1CCCCC1,-5%,-5%,0,-72*
Cc1ccc(Sc2ccc(CN3CCCCC3)cc2[N+](=O)[O-])cc1,22%,-10%,-1,-106*

# Compound activity deposited in PubChem by National Center for Advancing Translational Sciences (NCATS).
